Test systems include T-47D breast; BT-549 breast; MDA-MB-435 melanoma; SW-620 colon; MCF7 breast; HCT-116 colon; KM12 colon; HCC-2998 colon.
Holding throughout (assay): NCI-60 one-dose screen, 48 h (100 = growth as untreated, 0 = no growth, -100 = all killed)
What all share (conditions): 10 µM unless noted

The panel holds about 83,000 compounds, 20% with a hit somewhere; the sample as a whole holds those more often.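 Cell lines were cultured in 96-well plates, exposed to a single compound concentration, and assessed for percent growth 48 hours later.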 Unmarked numbers belong to inactive results. Activity calls are given as the source filed them. The calls were made as follows: active = growth percent below 10; inactive = the rest.

Turning to `Cc1ccc(O)c(N2C(=NCc3ccco3)NS(=O)(=O)c3cnccc32)c1`, the growth in the assay on T-47D breast is 110%; in the assay with BT-549 breast, 101%; with MDA-MB-435 melanoma it was 91.8%; in the assay on SW-620 colon, 111%; in the assay with MCF7 breast it was 101%; in the assay with HCT-116 colon, 99%. Also, the growth with KM12 colon was 112%.
Take `NCCNc1nc(Nc2ccc(-c3nc4ccccc4[nH]3)cc2)c2cn[nH]c2n1`: the growth with T-47D breast is 60.8%; in the assay on BT-549 breast, 80.2%; with MDA-MB-435 melanoma it was 94%; with SW-620 colon it was 28.4%; in the assay with MCF7 breast, 39.2%; with HCT-116 colon it was 14.9%. The growth with KM12 colon is 25.2%.
For `Cc1ccc2c(c1)C(=O)/C(=C/c1cccc(OCC(=O)c3ccc(Cl)cc3)c1)CS2`, the growth with T-47D breast was 84.9%; in the assay with BT-549 breast, 101%; with MDA-MB-435 melanoma, 65.3%; in the assay on SW-620 colon, 25.1%; in the assay with MCF7 breast it was 47.4%; with HCT-116 colon, 52.9%. Also, the growth with KM12 colon was 60.3%.
With `O=C1/C(=C/c2ccccc2O)N=C2SCCCN12`, the growth in the assay with T-47D breast was 84.5%; with BT-549 breast, 98%; in the assay with MDA-MB-435 melanoma, 96.6%; with SW-620 colon, 89.3%; with MCF7 breast, 92.2%; in the assay on HCT-116 colon, 95.5%. Moreover, the growth in the assay with KM12 colon is 90.2%.
For the molecule `Cc1cc(C)nc(SC2=C(Nc3cccc(Cl)c3)C(=O)N(Cc3ccccc3)C2=O)n1`, the growth in the assay on T-47D breast was 22.2% [30 µM]; in the assay with BT-549 breast, 65.5% [30 µM]; with MDA-MB-435 melanoma it was 61.4% [30 µM]; with SW-620 colon it was 72% [30 µM]; with MCF7 breast it was 49.8% [30 µM]; in the assay with HCT-116 colon, 43.5% [30 µM]. Further, the growth in the assay with KM12 colon is 83.7% [30 µM].
Consider `COc1ccc2c(c1)C(=O)/C(=C/c1ccccn1)CC2`, for which the growth with T-47D breast was 54.2%; with BT-549 breast it was 96.4%; with MDA-MB-435 melanoma it was 57.4%; in the assay with SW-620 colon it was 57.5%; with MCF7 breast it was 15.1%; with HCT-116 colon, 26.3%. Besides, the growth in the assay with KM12 colon was -10% (active).
Take `NC(=NCCCC1(c2ccccc2)CCCC1)Nc1ccc(Cl)cc1`: the growth is 3.02% (active) in the assay on T-47D breast; 86.8% with BT-549 breast; 10.9% in the assay on MDA-MB-435 melanoma; -32.9% (active) in the assay on SW-620 colon; 12.4% with MCF7 breast; 0.509% (active) in the assay with HCT-116 colon. Besides, the growth with KM12 colon is 15.2%.
`O=C1NC(=O)C(c2ccc(Cl)cc2Cl)N1` (centres undefined): the growth is 111% in the assay with T-47D breast; 122% in the assay with BT-549 breast; 113% in the assay with MDA-MB-435 melanoma; 106% in the assay on SW-620 colon; 101% in the assay on MCF7 breast; 103% with HCT-116 colon. The growth in the assay on KM12 colon was 104%.
Take `Cc1nc(Nc2ccc(F)c(Cl)c2)sc1C(=O)O`: the growth in the assay on T-47D breast is 6.86% (active); in the assay on BT-549 breast, -0.289% (active); in the assay with MDA-MB-435 melanoma, 20.4%; in the assay on SW-620 colon, 24.8%; in the assay on MCF7 breast, 11.9%; in the assay on HCT-116 colon, 8.02% (active). Besides, in the assay on KM12 colon, the growth is -3.33% (active).
Consider `COc1ccc(C(=S)N2CCN(c3cccc(Cl)c3)CC2)cc1`, for which the growth in the assay with T-47D breast is 89.9%; in the assay with BT-549 breast, 90.8%; in the assay with MDA-MB-435 melanoma, 106%; in the assay on SW-620 colon it was 101%; in the assay on MCF7 breast it was 111%; with HCT-116 colon it was 89.2%. For the same molecule, the growth in the assay on KM12 colon is 104%.
On to `CCOc1ccc(-n2nc(C(=O)Nc3ccccc3)nc2-c2cc(OC)c(OC)c(OC)c2)cc1`, for which the growth in the assay with T-47D breast is 39.4%; in the assay with BT-549 breast it was 60.9%; in the assay with MDA-MB-435 melanoma it was 0.193% (active); in the assay with SW-620 colon it was 36.2%; in the assay with MCF7 breast, 37%; with HCT-116 colon it was 21.2%. The growth in the assay with KM12 colon is 27.5%.
Take `NC(=NCCCOc1ccc(Cl)cc1)Nc1ccc(Cl)cc1`: the growth was 8.01% (active) with T-47D breast; 59.6% in the assay with BT-549 breast; 11.1% with MDA-MB-435 melanoma; 33.5% in the assay with SW-620 colon; 10.1% with MCF7 breast; 7.02% (active) in the assay on HCT-116 colon. Further, in the assay on KM12 colon, the growth was 41.3%.
On to `Cc1cc(C)nc(SC2=C(Nc3ccc(O)cc3)C(=O)N(Cc3ccccc3)C2=O)n1`, for which the growth in the assay on T-47D breast is 45% [40 µM]; in the assay with BT-549 breast, 63.9% [40 µM]; in the assay with MDA-MB-435 melanoma it was 80.1% [40 µM]; in the assay on SW-620 colon, 113% [40 µM]; in the assay on MCF7 breast, 77.1% [40 µM]; in the assay with HCT-116 colon, 95.4% [40 µM]. The growth in the assay on KM12 colon was 103% [40 µM].
In the case of `COc1ccc(-c2nc(SCC(=O)Nc3ccc(C(=O)/C=C/c4ccc(Cl)cc4)cc3)[nH]c(=O)c2C#N)cc1`, the growth was 61.8% in the assay on T-47D breast; 84% in the assay on BT-549 breast; 41.9% in the assay on MDA-MB-435 melanoma; 102% in the assay with SW-620 colon; 41% in the assay on MCF7 breast; 2.43% (active) in the assay on HCT-116 colon. Further, in the assay with KM12 colon, the growth is 102%.
Take `C=C1C(=O)O[C@H]2[C@H]1CC/C(COC(=O)NCCc1ccc(OC)c(OC)c1)=C\CC[C@@]1(C)O[C@@H]21`: the growth with T-47D breast was 33.2%; with BT-549 breast it was 64.3%; in the assay on MDA-MB-435 melanoma, 58.3%; in the assay on SW-620 colon, 18.9%; in the assay with MCF7 breast, 34.8%; with HCT-116 colon, 5.66% (active). The growth in the assay on KM12 colon was 84.4%.
In the case of `COc1cc2c(cc1O)CC[C@@H]1[C@@H]2CC[C@]2(C)[C@@H](NCCN(C)C)CC[C@@H]12`, the growth in the assay on T-47D breast was -64.5% (active); with BT-549 breast, -84.3% (active); with MDA-MB-435 melanoma, -78.9% (active); with SW-620 colon, -80.4% (active); with MCF7 breast, -75.8% (active); with HCT-116 colon, -90.6% (active). For the same molecule, the growth in the assay with KM12 colon was -82.4% (active).
Consider `COc1ccc(/C=C2\Oc3cc(OCCCCN4CCCC4)ccc3C2=O)cc1`, for which the growth in the assay with T-47D breast was 87.8%; in the assay with BT-549 breast, 82.3%; in the assay with SW-620 colon, 13.4%; in the assay with MCF7 breast it was 39.6%; in the assay with HCT-116 colon it was 5.32% (active); with HCC-2998 colon, 91%. Also, the growth in the assay with KM12 colon is 70.5%.

These data come from PubChem BioAssay (NCI).
